Among the test systems are HCT-15 colon; HT29 colon; SNB-75 CNS; SNB-19 CNS; U251 CNS; PC-3 prostate; SK-MEL-5 melanoma; UACC-62 melanoma; LOX IMVI melanoma; SK-MEL-28 melanoma.
What all share (assay): NCI-60 one-dose screen, 48 h (100 = growth as untreated, 0 = no growth, -100 = all killed)
Common to all, as to settings: 10 µM unless noted

The structures appear in SMILES notation. About 83,000 compounds went through this panel and 20% of them were active in at least one assay; those are over-represented in the sample as a whole.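 Interpretation: 100, growth as untreated; towards 0, rising growth inhibition; 0, no net growth; 0 to -100, cell death. Compounds scoring below 10 were considered active.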 A number with no mark means an inactive call. Calls of active or inactive are those of the source.

On to `COc1ccc(-c2csc(NC(=O)N3CCN(c4cc5c(cc4F)c(=O)c(C(=O)O)cn5C4CC4)CC3)n2)cc1`, for which the growth with HCT-15 colon was 14.6%; in the test with HT29 colon it was 2.34% (active); in the test on SNB-75 CNS it was -2.38% (active); in the test with SNB-19 CNS, 20.8%; with U251 CNS, 6.54% (active); in the test on PC-3 prostate, -0.577% (active). In addition, the growth is -39.9% (active) in the test on SK-MEL-5 melanoma, -14.2% (active) with UACC-62 melanoma, -76.4% (active) in the test with LOX IMVI melanoma and 33.7% with SK-MEL-28 melanoma.
Consider `C=C1C(=O)O[C@H]2[C@H]1CC/C(COC(=O)NCCOCCOCC(=O)Nc1ccc(OC)c(C(N)=O)c1O)=C\CC[C@@]1(C)O[C@@H]21`, for which the growth is 85.4% with HCT-15 colon; 37.2% in the test on HT29 colon; 80.1% in the test with SNB-75 CNS; 77.8% in the test with SNB-19 CNS; 70.5% in the test with U251 CNS; 51.4% in the test on PC-3 prostate. Further, the figures for the growth with SK-MEL-5 melanoma, in the test with UACC-62 melanoma and in the test with SK-MEL-28 melanoma were 84.9%, 44.4% and 47.1%, respectively.
Take `Cc1ccc(C(=O)NCCNc2nccc(-c3c(-c4cccc(F)c4)nc4sccn34)n2)cc1`: the growth is 38.9% in the test on HCT-15 colon; 35.9% in the test on HT29 colon; -1.5% (active) in the test on SNB-75 CNS; 69.5% in the test with SNB-19 CNS; 62% with U251 CNS; 56.2% in the test with PC-3 prostate. Further, the growth in the test with SK-MEL-5 melanoma was 37.6%; in the test on UACC-62 melanoma, 23.7%; in the test on LOX IMVI melanoma, 39.4%; in the test on SK-MEL-28 melanoma, 65%.
Turning to `Cc1cc(N2CCCC2)nc(N(CCCNc2ccnc3cc(Cl)ccc23)Cc2ccccn2)n1`, the growth with HCT-15 colon was 32.3%; in the test on HT29 colon, 11.2%; in the test on SNB-75 CNS, 77.4%; with SNB-19 CNS, 65.9%; with U251 CNS, 55.3%; in the test on PC-3 prostate, 52%. Besides, the growth was 50.9% with SK-MEL-5 melanoma, 79.8% with UACC-62 melanoma, 32.3% in the test with LOX IMVI melanoma and 69.8% with SK-MEL-28 melanoma.
Regarding `Cc1nn(-c2ccccc2)c(-n2ccnc2)c1/C=N/Nc1nc(-c2ccc(F)cc2)cs1`, the growth is 76.8% in the test with HCT-15 colon; 81.2% with HT29 colon; 73.7% with SNB-75 CNS; 87.1% in the test on SNB-19 CNS; 74.4% with U251 CNS; 65.5% in the test with PC-3 prostate. In addition, the growth in the test on SK-MEL-5 melanoma was 31.4%; in the test with UACC-62 melanoma, 74.9%; in the test with SK-MEL-28 melanoma it was 97.6%.
Consider `COc1ccc(CNC(=O)[C@H](O)[C@@H](N)Cc2ccccc2)cc1`, for which the growth is 107% in the test with HCT-15 colon; 103% in the test with HT29 colon; 86% in the test on SNB-75 CNS; 102% in the test with SNB-19 CNS; 101% in the test with U251 CNS; 108% in the test on PC-3 prostate. The growth is 105% with SK-MEL-5 melanoma, 96.6% in the test with UACC-62 melanoma and 107% with SK-MEL-28 melanoma.
With `CNc1ccc(Nc2cccc(C)c2)c2c1C(=O)c1ccccc1C2=O`, the growth was 85.1% with HCT-15 colon; 96.6% in the test on HT29 colon; 96.3% in the test with SNB-75 CNS; 99.6% in the test with SNB-19 CNS; 95.4% in the test with U251 CNS; 95% with PC-3 prostate. The growth with SK-MEL-5 melanoma was 91%; in the test with UACC-62 melanoma, 64.9%; in the test with LOX IMVI melanoma, 81.5%; in the test with SK-MEL-28 melanoma it was 114%.
On to `CNc1nc2c(s1)C(c1cc(F)ccc1F)CC(=O)N2` (stereo unspecified), for which the growth in the test with HCT-15 colon is 42%; in the test with HT29 colon, 82.4%; in the test with SNB-75 CNS it was 32.4%; in the test on SNB-19 CNS, 72.2%; with U251 CNS, 67.6%; in the test with PC-3 prostate, 81.1%. Also, the values for the growth in the test on SK-MEL-5 melanoma, in the test with UACC-62 melanoma and in the test with SK-MEL-28 melanoma were 64.5%, 50.1% and 69.6%, respectively.
Turning to `Cc1cc(Cl)ccc1NS(=O)(=O)c1ccc(-c2cnc(C3CC3)o2)cc1`, the growth with HCT-15 colon is 14.1%; with HT29 colon it was 5.04% (active); with SNB-75 CNS it was -2.31% (active); in the test with SNB-19 CNS, 22.8%; with U251 CNS it was 24.8%; with PC-3 prostate it was 26.6%. Further, the growth in the test with SK-MEL-5 melanoma was 20.4%; in the test on UACC-62 melanoma it was 26.7%; in the test on LOX IMVI melanoma, 22.4%; in the test on SK-MEL-28 melanoma it was 49.1%.
In the case of `Cc1nc2ccccc2c(/C=C/c2ccc(Cl)cc2)c1C(=O)/C=C/c1cccs1`, the growth is 52.1% in the test on HCT-15 colon; 52.8% in the test on HT29 colon; 56.7% in the test with SNB-75 CNS; 86.7% in the test on SNB-19 CNS; 77.5% in the test on U251 CNS; 54% in the test with PC-3 prostate. Moreover, the growth in the test with SK-MEL-5 melanoma is 76.6%; in the test on LOX IMVI melanoma, 79.6%; in the test on SK-MEL-28 melanoma, 95.7%.
In the case of `CCCCCCCNC(=O)CCCNc1ncnc2c1ncn2-c1cccc(C(C)O)c1` (stereo unspecified), the growth with HCT-15 colon is 87.2%; in the test with HT29 colon, 93.7%; in the test with SNB-75 CNS, 104%; with SNB-19 CNS it was 96.3%; in the test with U251 CNS it was 96.9%; with PC-3 prostate it was 85%. Further, the growth was 85.9% with SK-MEL-5 melanoma, 101% in the test on LOX IMVI melanoma and 96.2% with SK-MEL-28 melanoma.
Turning to `O=c1[nH][n+](-c2ccc(Br)cc2)no1`, the growth with HCT-15 colon is 33.5%; in the test with HT29 colon, 90%; in the test on SNB-75 CNS it was 77.1%; with SNB-19 CNS, 77.8%; in the test with U251 CNS, 73.3%; with PC-3 prostate it was 70.7%. The growth with SK-MEL-5 melanoma was 57.8%; in the test on LOX IMVI melanoma, 7.47% (active); in the test on SK-MEL-28 melanoma, 61.2%.
On to `COc1cc2cc(Oc3ccc(NC(=O)Nc4cc(C(F)(F)F)cc(C(F)(F)F)c4)cc3)c(C)nc2cc1OCCN1CCOCC1`, for which the growth in the test with HCT-15 colon is 13.4%; in the test on HT29 colon it was 10.9%; in the test with SNB-75 CNS, 36%; in the test with SNB-19 CNS, 23.8%; in the test on U251 CNS, 8.71% (active); with PC-3 prostate, 10.5%. Moreover, the growth in the test with SK-MEL-5 melanoma was -13.1% (active); in the test with LOX IMVI melanoma, 20.7%; in the test on SK-MEL-28 melanoma, 51.2%.
Consider `COc1ccc(-c2ncnc3c2ncn3CC#CCCl)cc1`, for which the growth with HCT-15 colon is 49.6%; with HT29 colon, 93.9%; in the test on SNB-75 CNS, 93.5%; in the test with SNB-19 CNS, 72.5%; with U251 CNS, 29.4%; in the test with PC-3 prostate it was 57.1%. In addition, the growth with SK-MEL-5 melanoma is 62.5%; in the test on LOX IMVI melanoma, -31.7% (active); in the test on SK-MEL-28 melanoma, 86.7%.

These data come from PubChem BioAssay (NCI).
